# Unmarked numbers belong to inactive results.
# Tested on: Vero E6 infected with SARS-CoV-2
# Assay: inhibition of SARS-CoV-2 cytopathic effect; higher = more antiviral protection, active = above 15
# Details: 48 h
SMILES,inhibition of SARS-CoV-2 cytopathic effect (1 nM) [%],inhibition of SARS-CoV-2 cytopathic effect (8.33 nM) [%],inhibition of SARS-CoV-2 cytopathic effect (100 nM),inhibition of SARS-CoV-2 cytopathic effect (833.33 nM),inhibition of SARS-CoV-2 cytopathic effect (10000 nM)
COCc1c(-c2ccc(NC(=O)Nc3cc(C(F)(F)F)ccc3F)c(F)c2)c2c(N)ncnn2c1CN1CCOCC1,-1.56,-1.94,-2.74%,-0.39%,-0.16%
CC1(C)OC(=O)NC1=O [dimethadione],-1.41,-1.5,0.11%,0.78%,0.15%
O=C(c1cc(S(=O)(=O)Nc2ccccc2F)c(F)cc1Cl)N1CCN2CCC[C@@H]2C1,1.66,2.06,1.64%,8.06%,-1.59%
COC(=O)C(Cc1ccc(OCCn2c(=O)sc3cc(C(=O)c4ccccc4)ccc32)cc1)C(=O)OC,-0.38,2.25,-1.78%,-1.22%,0.02%
CC(C)Oc1ccc(Cc2ccc(NC3=NCCN3)cc2)cc1,0.38,0.26,2.45%,0.98%,-0.97%
C#CC[C@H](c1nc2cc(Cl)ccc2c(=O)n1Nc1ccccc1)N(CCCN)C(=O)c1cccc(Cl)c1F,-0.8,-0.99,0.22%,1.38%,-9.07%
CN1CCN(c2cccc3[nH]c(=O)oc23)CC1 [pardoprunox],0.73,1.76,3.14%,-2.14%,1.85%
OCC(O)CN1CCN(c2ccccc2)CC1 (stereo not given) [dropropizine],-2.5,-2.56,-2.71%,-2.45%,-3%
[Cl][Ti][Cl].c1cc[cH-]c1.c1cc[cH-]c1 [titanocene-dichloride],3.56,-0.14,1.81%,-1.85%,0.26%
CC(C)c1ccc(NC(=O)c2cccs2)c(-c2nc3ccccc3[nH]c2=O)c1,-1.18,-0.5,0.48%,-0.61%,-1.09%
COc1cc(N)c(Cl)cc1C(=O)NC1CN2CCC1CC2 (stereo not given) [zacopride],0.12,-0.23,-1.28%,-2.33%,-4.26%
NCc1ccccc1CC(=O)N[C@@H]1C(=O)N2C(C(=O)O)=C(CSc3nnnn3CC(=O)O)CS[C@H]12 [ceforanide],0.96,0.98,-0.17%,2.04%,2.57%
CC1(C)CCC(C)(C)c2cc(Cn3cccn3)c(/C=C/c3ccc(C(=O)O)cc3)cc21 [palovarotene],3.77,1.22,1.2%,0.58%,2.48%
O=C1c2ccc(Nc3ccc(F)cc3F)cc2CCc2ccc(OC[C@H](O)CO)cc21 [skepinone-L],-0.76,-3.41,-5.13%,-8.06%,-9.5%
O[C@@](Cc1nc(CC2(C(F)(F)F)CC2)c[nH]1)(c1ccc(-n2cccn2)cc1)C(F)(F)F,0.23,-0.02,0.57%,-0.43%,-2.55%
Cc1cc(S(=O)(=O)O)c2c(C)ccc(C(C)C)cc1-2 [sodium-gualenate],-10.1,-5.96,-9.82%,-7.07%,-0.7%
O=C(CSc1nc2c(c(=O)n1-c1ccccc1)SCC2)Nc1ccc(-c2ccccc2)cn1,2.66,-2.46,3.88%,1.2%,-2.73%
Nc1ccn([C@@H]2O[C@@](CO)(CCl)[C@@H](O)[C@H]2F)c(=O)n1,3.35,2.02,-3.04%,-0.34%,2.59%
CC(C)C[C@H](NC(=O)CNC(=O)c1cc(Cl)ccc1Cl)B1OC(=O)C(CC(=O)O)(CC(=O)O)O1 [ixazomib-citrate],2.06,1.34,22.3% (active),29% (active),20.8% (active)
CC(=O)O[C@H]1CC[C@@]2(C)C(=CC[C@@H]3[C@@H]2CC[C@]2(C)C(=O)CC[C@@H]32)C1 [prasterone-acetate],-0.78,2.86,3.18%,4.82%,-2.88%

SMILES,inhibition of SARS-CoV-2 cytopathic effect (1 nM) [%],inhibition of SARS-CoV-2 cytopathic effect (8.33 nM) [%],inhibition of SARS-CoV-2 cytopathic effect (100 nM),inhibition of SARS-CoV-2 cytopathic effect (833.33 nM),inhibition of SARS-CoV-2 cytopathic effect (10000 nM)
CC(=O)OCC1=C(C(=O)O)N2C(=O)[C@@H](NC(=O)CSc3ccncc3)[C@H]2SC1 [cephapirin],-1.67,4.78,6.28%,5.89%,2.88%
CNC(=C[N+](=O)[O-])NCCSCc1ccc(CN(C)C)o1 [ranitidine],2.45,2.26,2.56%,0.8%,1.08%
COc1cc2nc(N3CCN(C(=O)C4CCCO4)CC3)nc(N)c2cc1OC (stereo not given) [terazosin],1.36,-0.59,-1.51%,-0.05%,1.35%
Cc1cccc(C)c1NC(=O)c1ccc(N)cc1 [ameltolide],0.76,1.03,0.37%,-0.04%,-2.67%
O=C(Nc1cccnn1)N1CCC(=Cc2cccc(Oc3ccc(C(F)(F)F)cn3)c2)CC1,0.89,1.24,-0.76%,-0.98%,-3.19%
CCOc1cc(C(=O)N2CCC(N3CCN(C)CC3)CC2)ccc1Nc1ncc2c(n1)N(C1CCCC1)c1ccccc1C(=O)N2C,0.46,1.68,-0.44%,-1.7%,-0.04%
CN1C2CCCC1CC(NC(=O)c1nn(C)c3ccccc13)C2 (stereo not given) [granisetron],3.53,4.21,-1.14%,-2.63%,-4.21%
CCOC(=O)N1CSC[C@H]1C(=O)O [telmesteine],1.96,2.23,2.74%,4.95%,-0.12%
Nc1cc2c3ccccc3ccc2c2ccccc12 [6-aminochrysene],1.36,2.29,2.99%,-3.94%,1.34%
CC(=O)Nc1ccccc1 [acetanilide],-1.3,2.8,1.67%,1.23%,0.69%
COC(=O)Nc1ccc(-c2nc(N3CCOCC3)c3cnn(C4CCN(Cc5cccnc5)CC4)c3n2)cc1,-4.18,-1.95,3.87%,-4.82%,-2.6%
CCOC(=O)c1cc(C#N)c(N2CCC(C(=O)NS(=O)(=O)Cc3ccccc3)CC2)nc1C,3.08,2.38,0.44%,1.19%,-2.86%
CCCCCCCCCCCCCCCCOc1nc2ccc(C)cc2c(=O)o1 [cetilistat],2.2,1.36,-0.06%,0.62%,0.91%
CN(C)CCN(Cc1ccccc1)c1ccccn1 [tripelennamine],1.72,2.84,0.58%,-0.69%,-1.94%
C1CCN2C[C@@H]3C[C@@H](CN4CCCC[C@@H]34)[C@H]2C1 [sparteine-sulfate],0.15,4.17,3.05%,1.05%,-2.55%
Cc1ncc([N+](=O)[O-])n1CC(O)CN1CCOCC1 (stereo not given) [morinidazole],-0.31,-0.21,-0.51%,-1.22%,-0.64%
O=C(OCC(O)CO)c1ccccc1Nc1ccnc2cc(Cl)ccc12 (stereo not given) [glafenine],-1.53,0.88,2.29%,-3.09%,-2.34%
CC(C)(C)NC[C@H](O)COc1cccc2c1CCCC2=O [levobunolol],-6.66,-1.55,-0.235%,2.58%,2.67%
N=C(N)NCCSSCCNC(=N)N [guanidinoethyldisulfide-bicarbonate],-2.83,-2.77,-1.91%,-2.43%,-5.27%
CCCCN(CCCC)CC(O)c1cc(Cl)cc2c1-c1ccc(Cl)cc1/C2=C/c1ccc(Cl)cc1 (stereo not given) [lumefantrine],-1.1,3.13,2.25%,0.99%,-1.35%

# — the supplement of paper PMC13380429
